Source: PubChem BioAssay (Tox21)
Several values for one entry are separate records, joined by “and”; a condition that tells them apart may be missing. Identical values can stand only once. Inconclusive results are not listed. A structure can be active in one record and inactive in another. Activity calls are given as the source filed them. Unless noted, calls follow the shape of the full dose curve.

Experiments:
[1] = qHTS assay to identify small molecule antagonists of the estrogen related receptor signaling pathway with the pleiotropic PPARgamma coactivator (PGC) from Tox21 10K library - cell viability counter screen (AID 1224840; active = well fitted cell-killing curve with a large enough effect in the repeat runs, not every such curve was filed as active; also: nearly all actives have a fitted effect of over 40% in size; also: potency is read from the fitted curve at half-maximal effect)
Summary of the method: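 PGC/ERR cells, 2,000/well; 6 h pre-incubation 37 C/5% CO2; cpd in DMSO via pin tool; 17.5 h 37 C; CellTiter-Fluor, 30 min; fluorescence.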

[2] = qHTS assay to identify small molecule antagonists of the estrogen related receptor signaling pathway with the pleiotropic PPARgamma coactivator (PGC) from Tox21 10K library (AID 1224841; call rule not given here; also: actives are mostly falling curves and most rising ones were filed inactive; nearly all actives have a fitted effect of over 50% in size; also: potency is read from the fitted curve at half-maximal effect)
Summary of the method: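 PGC/ERR cell line, 2,000 cells/well; 6 h pre-incubation 37 C/5% CO2; compounds (DMSO) pinned in; 18 h, 37 C; One-Glo, 30 min RT; luminescence.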

[3] = qHTS assay to identify small molecule agonists of the estrogen related receptor signaling pathway with the pleiotropic PPARgamma coactivator (PGC) from Tox21 10K library (AID 1224842; active = well fitted curve in the direction sought with a large enough effect in the repeat runs; an effect the other way counts as inactive or inconclusive; also: nearly all actives have a fitted effect of over 15% in size)
Summary of the method: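 Luminescence from One-Glo (30 min, room temperature) measured after PGC/ERR cells had 18 h at 37 C with pinned compound (23 nL in DMSO). Cells had been seeded at 2,000 per well and pre-incubated 6 h.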

[4] = qHTS assay to identify small molecule agonists of the hypoxia (HIF-1) signaling pathway - cell viability counter screen (AID 1224844); also: nearly all actives have a fitted effect of over 50% in size; also: potency is read from the fitted curve at half-maximal effect
Summary of the method: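 ME-180 HRE-bla cells, 2,000/well, 0.5% dialyzed FBS; 5 hr settle, 17 hr compound at 37C/5% CO2; CCF4-AM reporter read first, then CellTiter-Glo luminescence after 30 min RT.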

[5] = qHTS assay to identify small molecule agonists of H2AX (AID 1224845; active = well fitted activation curve with a large enough effect in the signal ratio in the repeat runs, not every such curve was filed as active; the % refers to the signal ratio; also: potency is read from the fitted curve at half-maximal effect)
Summary of the method: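 Phospho-H2AX Ser139 measured by HTRF (ex 320 nm; em 665 and 620 nm) after 24 hr antibody incubation. Compounds, 15 concentrations, 0.76% DMSO, were applied to CHO-K1 cells for 3hr at 37C before lysis.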

[6] = qHTS assay to identify small molecule agonists of the hypoxia (HIF-1) signaling pathway (AID 1224846; active = well fitted activation curve with a large enough effect in the signal ratio in the repeat runs, not every such curve was filed as active; the % refers to the signal ratio)
Summary of the method: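 Cell line: CellSensor HRE-bla ME-180; 2,000 cells/well; 0.5% dialyzed FBS; 5 h preincubation; DMSO compound pin transfer; 17 h, 37C, 5% CO2; CCF4-AM added; bla FRET signal scored for activation.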

[7] = qHTS assay to identify small molecule agonists of H2AX - cell viability counter screen (AID 1224847); also: nearly all actives have a fitted effect of over 30% in size; also: potency is read from the fitted curve at half-maximal effect;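 as to activity change, negative = cytotoxicity: wild-type CHO-K1 cells; top concentration of the series differs between compounds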
Summary of the method: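 CHO-K1 wt, 1000 cells/well, o/n 37C; cpds 15 conc, 3 h 37C, 0.76% DMSO; CellTiter-Glo, 30 min RT, luminescence.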

[8] = target: Thyrotropin receptor (Homo sapiens) (UniProt P16473); assay: qHTS assay to identify small molecule agonists of the thyroid stimulating hormone receptor (TSHR) signaling pathway (AID 1224843); also: nearly all actives have a fitted effect of over 45% in size
Chain of Thyrotropin receptor (Homo sapiens) (P16473 whole entry, looked up): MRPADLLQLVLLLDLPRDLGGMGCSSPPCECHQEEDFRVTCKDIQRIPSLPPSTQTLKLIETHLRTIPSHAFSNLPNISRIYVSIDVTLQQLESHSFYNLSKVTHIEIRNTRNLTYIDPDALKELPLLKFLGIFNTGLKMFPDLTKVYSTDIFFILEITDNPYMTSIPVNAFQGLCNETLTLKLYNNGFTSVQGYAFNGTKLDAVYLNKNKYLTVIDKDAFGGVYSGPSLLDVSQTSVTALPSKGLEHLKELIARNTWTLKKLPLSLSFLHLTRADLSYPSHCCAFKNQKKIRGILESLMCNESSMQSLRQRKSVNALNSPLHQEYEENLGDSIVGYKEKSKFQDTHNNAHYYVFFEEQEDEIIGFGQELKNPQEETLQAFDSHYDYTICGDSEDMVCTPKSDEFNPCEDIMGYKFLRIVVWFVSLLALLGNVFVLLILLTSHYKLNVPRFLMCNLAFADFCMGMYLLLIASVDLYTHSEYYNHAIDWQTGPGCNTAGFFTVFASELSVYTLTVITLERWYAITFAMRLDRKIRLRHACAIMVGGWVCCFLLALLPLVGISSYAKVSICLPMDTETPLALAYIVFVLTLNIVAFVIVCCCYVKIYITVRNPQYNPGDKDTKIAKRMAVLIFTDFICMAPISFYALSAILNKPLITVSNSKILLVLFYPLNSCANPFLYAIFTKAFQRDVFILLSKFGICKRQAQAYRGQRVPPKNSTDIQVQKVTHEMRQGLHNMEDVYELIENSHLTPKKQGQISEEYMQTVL
Summary of the method: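 HEK293 cells stably bearing the thyrotropin receptor were plated at 800 cells/well and challenged with compound (30 min, RT). Accumulated cAMP was quantified via cAMP-d2 competing for cryptate-tagged antibody.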

[9] = target: Nuclear receptor subfamily 1 group I member 3 (Homo sapiens) (UniProt Q14994); assay: qHTS assay to identify small molecule antagonists of the constitutive androstane receptor (CAR) signaling pathway (AID 1224838; active = well fitted curve in the direction sought with a large enough effect in the repeat runs; an effect the other way counts as inactive or inconclusive;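 also: HepG2 cells stably expressing hCAR with CYP2B6 luciferase reporter stimulated by CITCO; nearly all actives have a fitted effect of over 40% in size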)
Chain of Nuclear receptor subfamily 1 group I member 3 (Homo sapiens) (Q14994 whole entry, looked up): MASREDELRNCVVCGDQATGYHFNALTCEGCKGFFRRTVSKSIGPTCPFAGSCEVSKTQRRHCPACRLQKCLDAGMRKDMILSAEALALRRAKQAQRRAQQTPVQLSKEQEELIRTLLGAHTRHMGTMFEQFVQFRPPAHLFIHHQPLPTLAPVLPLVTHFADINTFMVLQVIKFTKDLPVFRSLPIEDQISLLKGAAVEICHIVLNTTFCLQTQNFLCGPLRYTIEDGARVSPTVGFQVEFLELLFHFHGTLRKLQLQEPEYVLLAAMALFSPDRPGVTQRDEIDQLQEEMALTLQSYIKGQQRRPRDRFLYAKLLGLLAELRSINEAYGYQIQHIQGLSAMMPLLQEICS
Summary of the method: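 HepG2-CYP2B6-hCAR cells; 4 h pre-incubation; cpd (15 conc) + CITCO 50 nM final; 24 h, 37 C/5% CO2; ONE-Glo, luminescence.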

[10] = target: Nuclear receptor subfamily 1 group I member 3 (Homo sapiens) (UniProt Q14994); assay: qHTS assay to identify small molecule agonists of the constitutive androstane receptor (CAR) signaling pathway (AID 1224839; active = well fitted curve in the direction sought with a large enough effect in the repeat runs; an effect the other way counts as inactive or inconclusive;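 also: HepG2 cells stably carrying human CAR and a CYP2B6 luciferase reporter; series mostly up to about 92 µM; nearly all actives have a fitted effect of over 15% in size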)
Summary of the method: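 Luminescence read-out (ONE-Glo, 30 min, room temperature) from double-stable HepG2-CYP2B6-hCAR cells exposed 24 h to 15-point compound series in presence of 0.75 uM PK11195 final.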
% is scaled to controls: 0 for no effect and ±100 for the full control effect.

CCc1cccc(C)c1N
inactive: Potency [1] | Potency [2] | outcome [3] | Potency [4] | Potency [5] | outcome [6] | Potency [7]

CCCCC(CC)COC(=O)CS (configuration not stated)
inactive: Potency [1] | Potency [2] | outcome [3] | Potency [8] | Potency [4] | Potency [5] | outcome [6] | Potency [7]

O=S(=O)(O)c1ccc2ccccc2c1
inactive: Potency [1] | Potency [4] | Potency [5] | outcome [6] | Potency [7]

CN(C)CCC(c1ccc(Cl)cc1)c1ccccn1 (configuration not stated)
inactive: Potency [1] | Potency [4] | Potency [5] | Potency [7]

C[C@H]1C[C@@H]2[C@H]([C@@H](O)C[C@@]3(C)[C@H]2CC[C@]3(O)C(=O)CO)[C@@]2(C)C=CC(=O)C=C12
inactive: Potency [1] | Potency [2] | outcome [3] | Potency [4] | Potency [5] | Potency [7]

c1ccc2scnc2c1
inactive: Potency [1] | Potency [4] | Potency [5] | outcome [6] | Potency [7]

COc1ccc(Nc2ccccc2)c(C)c1
inactive and 101 µM (active): Potency [7]
inactive: Potency [1] | Potency [2] | outcome [3] | Potency [4] | Potency [5] | outcome [6]

O=C(O)[C@H](O)[C@@H](O)[C@H](O)[C@H](O)CO
inactive: Potency [1] | Potency [4] | Potency [5] | outcome [6]

O=P(OC(CCl)CCl)(OC(CCl)CCl)OC(CCl)CCl
active: Potency [2] 54.2 µM and 54.5 µM
inactive: Potency [1] | outcome [3] | outcome [6] | Potency [7]

Cc1ccc2oc(=O)ccc2c1
inactive: Potency [9] | Potency [1] | Potency [4] | Potency [5] | outcome [6] | Potency [7]

CCN(CC)CCCC(C)Nc1ccnc2cc(Cl)ccc12 (configuration not stated)
inactive: viability change, negative = cytotoxic [1] -1.36% [at 8.39 µM] and -20.9% [at 19 µM] | activity change, negative = cytotoxicity [4] -3.66% [at 15.8 µM] | activation (H2AX phosphorylation) [5] 3.5% [at 14 µM] and -4.76% [at 31.6 µM] | activity change, negative = cytotoxicity [7] 0.575% [at 14 µM] and -2.97% [at 31.6 µM]

CC(O)COCC(C)O (configuration not stated)
inactive: Potency [1] | Potency [8] | Potency [4] | Potency [5] | outcome [6] | Potency [7]

C#C[C@]1(O)CC[C@H]2[C@@H]3CCC4=CC(=O)CC[C@@H]4[C@H]3CC[C@@]21C
inactive: Potency [10] | Potency [1] | Potency [4] | Potency [7]
active: Potency [5] 28.4 µM and 19.6 µM

c1ccc(OCCOc2ccccc2)cc1
inactive: Potency [9] | Potency [1] | Potency [8] | Potency [4] | Potency [5] | outcome [6] | Potency [7]

OCCOCCN1CCN(C2=Nc3ccccc3Sc3ccccc32)CC1
inactive: Potency [1] | Potency [4] | Potency [5] | outcome [6] | Potency [7]

COc1cc(Cc2cnc(N)nc2N)cc(OC)c1OC
inactive: Potency [1] | Potency [8] | Potency [4] | Potency [5] | Potency [7]

Cc1cc(C)c(C)cc1C
inactive: Potency [1] | Potency [8] | Potency [4] | Potency [5] | outcome [6]

C=CCOC(=O)c1ccccc1C(=O)OCC=C
inactive: Potency [1] | Potency [4] | Potency [5] | outcome [6] | Potency [7]

O=S1(=O)CC=CC1
inactive: Potency [1] | Potency [8] | Potency [4] | Potency [5] | outcome [6]

Nc1cc([N+](=O)[O-])ccc1O
inactive: Potency [9] | Potency [10] | Potency [2] | outcome [3] | Potency [8] | Potency [4] | outcome [6] | Potency [7]

c1c[nH]cn1
inactive: Potency [1] | Potency [4] | Potency [5] | outcome [6]

Nc1ccccc1[N+](=O)[O-]
inactive: Potency [1] | Potency [2] | outcome [3] | Potency [4] | Potency [5] | outcome [6]

OCc1cccnc1
inactive: Potency [1] | Potency [4] | Potency [5] | Potency [7]

CC(c1cc2ccccc2s1)N(O)C(N)=O (configuration not stated)
inactive: Potency [1] | Potency [4] | Potency [5] | outcome [6] | Potency [7]

C=C(C)C(=O)O[C@H]1C[C@@H]2CC[C@@]1(C)C2(C)C
inactive: outcome [3] | outcome [6] | Potency [7]
1.94 µM (active) and inactive: Potency [4]
2.24 µM (active) and inactive: Potency [5]
13.6 µM (active) and inactive: Potency [1]
60.8 µM (active) and inactive: Potency [2]

O=C(O)c1ccc2c(c1)C(=O)OC2=O
inactive: Potency [1] | Potency [8] | Potency [4] | Potency [5] | outcome [6] | Potency [7]

CCCCCCCCCCCCCCCO
69.1 µM (active) and inactive: Potency [2]
inactive: Potency [1] | outcome [3] | Potency [8] | Potency [4] | Potency [5] | outcome [6]

CC(=O)CC(=O)Nc1ccccc1
inactive: Potency [1] | Potency [4] | Potency [5] | outcome [6]

Cc1ccc(S(N)(=O)=O)cc1
inactive: Potency [1] | Potency [8] | Potency [4] | Potency [5] | outcome [6] | Potency [7]

CCCCCCCCCC
inactive: Potency [1] | Potency [8] | Potency [4] | Potency [5] | outcome [6] | Potency [7]

FC(F)(F)c1ccc(Cl)c(Cl)c1
inactive: Potency [1] | Potency [4] | Potency [5] | outcome [6]

CCCCC(CC)COC(=O)C(C#N)=C(c1ccccc1)c1ccccc1 (configuration not stated)
inactive: Potency [1] | Potency [2] | outcome [3] | Potency [8] | Potency [4] | Potency [5] | outcome [6] | Potency [7]

CC(C)(C)[C@@H](O)[C@@H](Cc1ccc(Cl)cc1)n1cncn1
inactive: Potency [1] | Potency [8] | Potency [4] | Potency [5] | outcome [6] | Potency [7]

O=C(O)c1cc(C(=O)O)cc(S(=O)(=O)O)c1
inactive: Potency [1] | Potency [8] | Potency [4] | Potency [5] | outcome [6] | Potency [7]

COc1ccc2cc([C@H](C)C(=O)O)ccc2c1
inactive: Potency [9] | Potency [1] | Potency [8] | Potency [4] | Potency [5] | Potency [7]

CCCCCCCCCCCCCCO
inactive: Potency [1] | Potency [4] | Potency [5] | outcome [6] | Potency [7]
